An excerpt weighted towards active compounds, which were near 2.2% of everything screened.
GRK2 inh: compounds blocking aptamer binding on GRK2 – biochemical, human GRK2, bead flow cytometry, HTS, primary screen; Beta-adrenergic receptor kinase 1 (Homo sapiens), P25098; inhibition of aptamer binding, % at 10 µM; FAM-aptamer displacement from GRK2; 330,000 compounds, 0.59% hits; AID 488847, 2010;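 active = inhibition of aptamer binding above 40%, roughly 3 SD of noise, on plates passing a quality check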;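 also: median bead fluorescence of bound FAM aptamer so fluorescent compounds give negative values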
TLR4 MyD88 comp: inhibitors of TLR4-MyD88 association in cells, primary screen, cell-based, HeLa CL3-4, BLA complementation, FRET ratio. Toll-like receptor 4 (Homo sapiens) + Myeloid differentiation primary response protein …. HeLa CL3-4 TLR4/MyD88 BLA complementation. inhibition, % at 8.4 µM. 200,000 compounds, 0.18% hits; in the data active = inhibition above about 25%;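 also: 0% = vehicle and 100% = reference inhibitor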
NOD2 RIPK2 PPI: NOD2-RIPK2 binding disruptors in cells, primary screen, fluorescence, CHO cells, BLA complementation; Receptor-interacting serine/threonine-protein kinase 2 (Homo sapiens), O43353; CCF4 ratio; inhibition, % at 4.98 µM; 360,000 compounds, 0.38% hits; AID 624267, 2012; in the data active = inhibition above about 21%;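 also: 0% = vehicle only and 100% = reference blocker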
TMEM16A act: TMEM16A chloride channel activators or potentiators, primary screen, cell-based, HTS; HEK293 TMEM16A/YFP-H148Q/I152L, iodide quench fluorescence; stronger effect = lower value; 340,000 compounds, 0.3% hits; B-score at 10 µM;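 active = fluorescence-ratio B-score plate-corrected deviation score at least 3 library SD below zero, with starting fluorescence score within 5 deviations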;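 also: channel opened by trigger with iodide after compound preincubation; score built on the fluorescence ratio of max minus min over baseline; more negative score means more quench and so TMEM16A activation or potentiation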
TLR9-MyD88 block: inhibitors of TLR9-MyD88 association in cells, primary screen, cell-based, CHO, BLA complementation, fluorescence | CCF4 FRET ratio | inhibition, % at 4.98 µM | AID 504734, 2011 | Toll-like receptor 9 (Homo sapiens) + Myeloid differentiation primary response protein … | 340,000 compounds, 0.21% hits;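 active = inhibition above the mean over all tested compounds plus 3 SD, cut at about 21% in these data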;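 also: 0% = DMSO only wells and 100% = clavulanate BLA inhibitor control wells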
TMEM16A inh: TMEM16A chloride channel inhibitors, primary screen, cell-based, HTS; Anoctamin-1 (Mus musculus), Q8BHY3; HEK293 TMEM16A/YFP iodide influx fluorescence, ionomycin; normalized B-score (activity score, 25-100; higher = stronger inhibition) at 10 µM; 310,000 compounds, 1.2% hits;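 active = ratio plate-corrected score three or more library SD toward inhibition, starting fluorescence score within five deviations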;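 also: score derived from kinetic fluorescence span divided by baseline fluorescence per well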
GRK2 CP1: GRK2 aptamer-displacing inhibitors, retest, confirmation, biochemical, cherry pick 1, bead flow cytometry. AID 504451, 2011. aptamer displacement, % at 10 µM. bead-bound GRK2, FAM-aptamer displacement. shares compounds with GRK2 inh. 2,000 compounds, 4% hits;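 active = aptamer displacement above 40%, near three times the noise of non-fluorescent compounds, on plates passing quality checks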;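 also: negative values mostly reflect intrinsic compound fluorescence rather than true enhancement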
Aptamer quench: quenches fluorescent RNA aptamer, GRK2 hit artifact. AID 504521. 110 tested, under 10 active. shares compounds with GRK2 inh. fluorescence change (kMESF span), kMESF (concentration not given with the values). Fluorescent RNA aptamer beads, quenching, flow cytometry; stronger effect = higher value;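 active = compounds whose bead fluorescence drops by more than 37 kMESF across the dose range, marking them as dye quenchers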
Aptamer quench SP: aptamer fluorescence quenching in GRK2 counter-screen | shares compounds with GRK2 inh | Carboxyfluorescein RNA aptamer on beads, flow cytometry quenching; stronger effect = lower value | fluorescence response (% of DMSO), % at 10 µM | 2,000 tested, under 10 active | AID 504580;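 active = compounds that quench the bead-bound fluorescent RNA probe, cutting fluorescence to under half of the solvent control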;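 also: counterscreen run without GRK2 so only probe quenching by compound is measured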
GRK2 CP2: GRK2 aptamer-displacing inhibitors, hit retest, confirmation, biochemical, cherry pick 2, bead flow cytometry; shares compounds with GRK2 inh; bead-bound GRK2, FAM-aptamer displacement; inhibition of aptamer binding, % at 10 µM; 360 tested, under 10 active; AID 504782, 2011;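 active = inhibition of aptamer binding above 40%, about triple the noise seen with nonglowing compounds, on plates passing quality control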;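 also: negative values mostly come from compounds that fluoresce themselves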
FAM quench CP2: counter-screen for GRK2 binding hits: quenchers of fluorescent RNA aptamer; shares compounds with GRK2 inh; carboxyfluorescein RNA aptamer beads, flow cytometry quenching; stronger effect = lower value; fluorescence response vs DMSO, % at 10 µM; 360 tested, under 10 active; AID 588494;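 active = response vs DMSO under 50%, meaning signal dropped by over half, treated as fluorescence quencher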;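 also: labelled aptamer on streptavidin beads without GRK2 as a quench counter-screen; 100% = bead fluorescence of DMSO wells and lower means quenching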
The depositor's hits bear a star; i = inactive; . = no result given.

SMILES | GRK2 inh | TLR4 MyD88 comp | NOD2 RIPK2 PPI | TMEM16A act | TLR9-MyD88 block | TMEM16A inh | GRK2 CP1 | Aptamer quench SP | others
Cc1ccccc1CNS(=O)(=O)c1c(C)[nH]c(C)c1C(=O)N1CCCCC1 | 3 | . | 0 | i | -12 | i | . | .
Cc1ccc(S(=O)(=O)NC(=O)c2ccc(F)cc2)c(C)c1 | 0 | . | 2 | i | -6 | i | . | .
O=[N+]([O-])c1ccc(-c2c(-c3ccccc3)ncc3ccc(F)cc23)cc1 | 100* | . | 3 | i | 0 | . | 3 | 104
N#CC1=C(S)N(c2ccccc2)C(c2ccco2)NC1=O (centres undefined) | 74* | -8 | 6 | i | -2 | i | 1 | 101
COc1cccc(/C=N/NC(=O)CC2C(=O)NN=C2C)c1O (centres undefined) | 66* | -3 | 1 | i | 4 | i | 2 | 97
COc1cc(CN2CCc3ccc(NC(=O)CCc4ccccc4OC)cc3C2)ccc1O | 0 | . | -4 | i | -16 | i | . | .
OC[C@@H](O)[C@H](O)C(/C=N/Nc1ccccc1)=N\Nc1ccccc1 | 40 | . | 6 | i | -8 | i | 0 | 96
Cc1cc(C)nc(SC2=CS(=O)(=O)c3ccccc32)n1 | 0 | 7 | 1 | i | 13 | i | . | .
O=c1c2ccccc2sc2ccccc12 | . | . | -3 | i | -6 | . | . | .
COc1ccccc1NC(=O)CCS(=O)(=O)c1ccc2c(c1)NC(=O)C(C)S2 (centres undefined) | 22 | . | 1 | i | -3 | i | . | . | GRK2 CP2=10;FAM quench CP2=97
CSC1=NSC2=NC(=O)/C(=C\c3coc4ccccc4c3=O)C(=N)N12 | 4 | 10 | 6 | i | -2 | i | . | .
O=C(O)C1Nc2c(O)cc(Cl)c([N+](=O)[O-])c2C2C=CCC12 (centres undefined) | 69* | -2 | -1 | i | -9 | i | 68* | 95 | Aptamer quench=-0.6
CCOC(=O)c1sc(NCc2ccco2)c(-c2nc3ccccc3s2)c1N | 68* | 2 | 5 | i | -1 | i | 70* | 102 | Aptamer quench=-3.2
Cc1cc(NC(=O)C(C)SCC(=O)NCc2ccc(F)cc2)no1 (centres undefined) | 0 | . | -18 | i | 1 | . | . | .
O=C(O)CC1NC(=S)N(c2ccccc2)C1=O (centres undefined) | 70* | -12 | -22 | i | -9 | i | -1 | 103
CCCN(C(=O)COC(=O)c1[nH]c(C)c(C(=O)OC)c1C)c1c(N)n(Cc2ccccc2)c(=O)[nH]c1=O | 1 | . | 1 | i | -18 | i | . | .
Cc1cc(NC(=O)c2c([N+](=O)[O-])c(C)nn2C)no1 | 4 | 2 | -16 | i | 2 | i | . | .
Cc1ccc(Cl)cc1NC(=O)COC(=O)c1ccccc1O | 85* | . | -1 | i | -1 | i | -5 | 98

Screening results (PubChem)
